Screen size: about 69,000 compounds; about 8,600 (12%) showed an effect of 50% or more. Only a selection was taken, and strong results are over-represented in it overall.
Each compound was assayed on Plasmodium berghei (assay: Screen against P. berghei liver stage (PbLuc), transformed with Luciferase, at 10uM). Settings: tested at 10 uM.
Assay type: functional, HepG2
`Cc1nn(C(C)C)c(C)c1CN1CCN(C2CCCCC2)C(=O)C1` showed an INHIBITION of 5.1%.
With `CC(C)(O)CN1CCN(C(=O)c2ccc3c(c2)COC3)CC1` the INHIBITION was -1.14%.
`Cn1cnnc1S(=O)(=O)C1CCN(C(=O)c2cccs2)CC1` was tested, and the INHIBITION was 41.8%.
In the case of `COc1ccc(OC)c(CN2CCc3nc4ccsc4c(=O)n3CC2)c1`, the INHIBITION is reported as 14.7%.
`Cc1ccc2c(c1)C1(CC2)CCN(CC(=O)O)CC1` showed an INHIBITION of 19.5%.
`CN1CCCC(c2nc3c([nH]2)CC(C)(C)CNC3=O)C1` (centres undefined) showed an INHIBITION of -67.3%.
Compound `COc1ccc(C(=O)N2CCC(Oc3cccc(C)c3)(C(=O)O)CC2)o1` has an INHIBITION of 40.2%.
`CCOc1ccc(CNC(=O)c2cnc(OC)nc2)cc1` was tested, and the INHIBITION was 52.7%.
`CC(C)c1nc2c(n1C)CCN(CC(=O)Nc1cccnc1)C2` showed an INHIBITION of -55.4%.
Work on `CC1c2ncc(Cn3cncn3)n2CCN1C(=O)c1ccccn1` (centres undefined) yielded an INHIBITION of 60.9%.
`CC(=O)N1CCCC2(CCN(Cc3ccc(Cl)c(C(F)(F)F)c3)C2)C1` (centres undefined) showed an INHIBITION of -18.5%.
In the case of `c1coc(CN2Cc3ccnn3CC(COCC3CC3)C2)c1` (centres undefined), the INHIBITION is reported as -47%.
Compound `CCNC(=O)CN(CC)C(=O)c1cccc(Nc2cnn(C)c2)c1` has an INHIBITION of 70.3%.
Work on `CC(C)COC(C)C(=O)NCc1ccc(F)cc1` (centres undefined) yielded an INHIBITION of -27.8%.
`COc1cccc(OCCc2cncc(C(N)=O)c2)c1` showed an INHIBITION of 15.9%.
`O=C(Cn1cc(I)cn1)NCC1CCC1` gave an INHIBITION of 27.5%.
`Cc1ccc(CN2CC3(CCN(C(=O)c4cscn4)C3)C2)o1` was tested, and the INHIBITION was 54.7%.
In the case of `Cc1ccnn1CCC(=O)N1CCN(C2CCc3ccccc3C2)CC1` (centres undefined), the INHIBITION is reported as -5.08%.
`Cc1nc(NCCSc2cnn[nH]2)c2c(C)noc2n1` gave an INHIBITION of 1.56%.
`Cc1n[nH]c(C)c1CNC(=O)CSCc1ccccc1Cl` was tested, and the INHIBITION was -26.4%.
Work on `CCN(C)CC1CCN(C(=O)Nc2ccc(-c3csnn3)cc2)C1` (centres undefined) yielded an INHIBITION of -32.3%.
With `Cc1ncccc1CNCC1CCc2nnc(C(C)C)n2C1` (centres undefined) the INHIBITION was 29.8%.
`O=C(NCC1CCCO1)c1csc(Cc2ccccc2)n1` (centres undefined) showed an INHIBITION of -87.7%.
For `O=C(c1ccon1)N1CCCC(n2cncn2)C1` (centres undefined), the INHIBITION was 9.82%.
Work on `O=C1NCCCN1Cc1nc(-c2ccc(N3CCCCC3)cc2)no1` yielded an INHIBITION of 26.4%.
With `COCCN1C(=O)CC[C@@H]2[C@H]1CCN2C(=O)N(C)C` the INHIBITION was -37.8%.
`CCn1nc(C)c(C(=O)N2CCC(Nc3ccc(C)nn3)CC2)c1C` gave an INHIBITION of 17.5%.
`Cc1ccc(NC2CCN(C(=O)c3ccc(C)o3)CC2)nn1` showed an INHIBITION of 51.65%.
Compound `CCN(CC)C(=O)c1ccc(Cl)c(NC(=O)c2cnc(C)cn2)c1` has an INHIBITION of 51.2%.
`CNC(=O)CS(=O)(=O)C1CCN(S(=O)(=O)c2ccccc2Br)CC1` was tested, and the INHIBITION was -26.6%.
Compound `CCc1nnc2n1CCN(C=C1NN=C(c3occc3C)O1)C2` has an INHIBITION of 11.2%.
Work on `CCn1ccnc1CN1CCCN(C(=O)c2cnn(C)c2)CC1` yielded an INHIBITION of -21.21%.
Work on `COCC(C)(NC(=O)c1cc(Cl)c(-n2cccc2)cc1OC)C(N)=O` (centres undefined) yielded an INHIBITION of -35%.
`COc1ccc(C(C)NCc2scnc2C)cc1Cn1cccn1` (centres undefined) gave an INHIBITION of 35.3%.
Work on `Cc1ccc2c(n1)N(CCN(C)C)CCN(C(=O)c1ccsc1)C2` yielded an INHIBITION of 40.4%.
With `CC1CCN(CCCNC(=O)Nc2cc3c(cc2Br)OCCO3)CC1` the INHIBITION was 63.3%.
With `Cc1cc2n(n1)CCN(c1nc(N)nc3c1CCNCC3)C2` the INHIBITION was 12.1%.
Compound `COCc1nc(-c2ccc(S(=O)(=O)N3CCCC3)cc2)cs1` has an INHIBITION of 61%.
`CC(C)C(Sc1cccs1)C(=O)NCc1cccnc1` (centres undefined) gave an INHIBITION of 18.4%.
For `CC1c2ncc(CNC(=O)C3CC3)n2CCN1Cc1cccnc1` (centres undefined), the INHIBITION was -5.31%.
In the case of `CCN(C)Cc1cccc(CNC(=O)NCCc2ccccn2)c1`, the INHIBITION is reported as 51%.
`Cc1ncccc1O[C@H]1CCN(C(=O)c2cccs2)CC[C@@H]1O` was tested, and the INHIBITION was 23.3%.
In the case of `c1cc(-c2nn3c(CN4CCOCC4)nnc3s2)ccn1`, the INHIBITION is reported as 26.7%.
Compound `CS(=O)(=O)N1CCN(Cc2cccs2)CC(C(N)=O)C1` (centres undefined) has an INHIBITION of 8.72%.
With `CSc1sc(NC(=O)Cc2c(C)nc(C)[nH]c2=O)nc1C` the INHIBITION was 71.4%.
`COCCC(Cc1cccc(Br)c1)C(=O)N(C)C` (centres undefined) gave an INHIBITION of -28.4%.
`CNC(=O)CCS(=O)(=O)Cc1coc(-c2ccc(F)cc2)n1` gave an INHIBITION of 7.43%.
For `O=C(NCc1cc2ccccc2s1)c1cc(CN2CCCC(O)C2)on1` (centres undefined), the INHIBITION was 50.8%.
`CN1CC(C(=O)NCCOc2ccc3c(c2)OCO3)CC1=O` (centres undefined) was tested, and the INHIBITION was 16.9%.
`O=C(C[S+]([O-])Cc1c(F)cccc1Cl)N1CCc2sccc2C1` (centres undefined) showed an INHIBITION of -10.9%.
`C=C(C)CSc1nnc(CCNC(=O)OC(C)(C)C)o1` was tested, and the INHIBITION was -0.532%.
`COCCN1C[C@H]2CC[C@@]3(N=C(C)N(CC4CC4)C3=O)[C@H]2C1` gave an INHIBITION of -26.5%.
With `CCCN1CCN(C(=O)c2ccc3nc(C)oc3c2)[C@H]2CS(=O)(=O)C[C@H]21` the INHIBITION was 33%.
`CNC(=O)[C@H]1C[C@H]2OCC[C@H]2N(Cc2ccc(F)cc2)C1` gave an INHIBITION of 33%.
`C[C@@H]1C[C@H]2CN(S(=O)(=O)c3ccc(F)cc3)C[C@H]2O1` was tested, and the INHIBITION was 24.8%.
`CC(C)n1cc(CN(Cc2ccsc2)CC2CCCO2)cn1` (centres undefined) was tested, and the INHIBITION was 12.9%.
`CCN(Cc1cscn1)CC1(C)Cc2c(N)nc(N)nc2O1` (centres undefined) was tested, and the INHIBITION was 33.85%.
For `COCC1CC2(CCN(CC3CC3)CC2)CN1Cc1csc(C)n1` (centres undefined), the INHIBITION was 37.8%.
`Cc1cnn(CC2CCCN2C(=O)CN(C)C2CC2)c1` (centres undefined) was tested, and the INHIBITION was 29.7%.
Work on `O=C(c1cccnc1)N1CCCC(c2ccnc3nccn23)C1` (centres undefined) yielded an INHIBITION of 9.3875%.
`COCC(=O)N1CCC(c2cc(-c3ccc(OC)cc3)n[nH]2)C1` (centres undefined) showed an INHIBITION of -50.3%.
In the case of `CC1CCN(c2cncc(CCC3CCCN3)n2)CC1` (centres undefined), the INHIBITION is reported as 35.8%.
`Cc1ccc(CN(CC(=O)NCC2CCOC2)c2ccc(F)cc2)o1` (centres undefined) was tested, and the INHIBITION was 7.39%.
`Clc1ccc2cccnc2c1CNC1CCc2ncnn2C1` (centres undefined) gave an INHIBITION of -92.9%.
For `COc1ccc(-c2nc(C#N)c(N(C)C)o2)cc1OC`, the INHIBITION was -34.9%.
`O[C@@H]1Cc2ccccc2[C@@H]1Nc1ncccc1F` gave an INHIBITION of 18%.
`Cc1ccc2c(c1)CCC2NCc1c(C)nn(CCO)c1C` (centres undefined) was tested, and the INHIBITION was -40.4%.
Compound `O=C(NCc1cnn2cccnc12)c1cccc(CC2CCNCC2)c1` has an INHIBITION of 77.7%.
Work on `CCCN(CCC)c1ncc(S(=O)(=O)c2ccc(C)cc2)c(N)n1` yielded an INHIBITION of 20.4%.
For `CCN(CC)S(=O)(=O)NCC(O)c1c(Cl)cccc1Cl` (centres undefined), the INHIBITION was -20%.
`c1cnc(N2C[C@H]3CC[C@@H](C2)N(Cc2ccsc2)C3)nc1` was tested, and the INHIBITION was 15.7%.
`C[C@H](NC(=O)C1CC1)c1nc2cc(-c3ccc(F)cc3)ncn2n1` was tested, and the INHIBITION was 49.6%.
Compound `CCN(Cc1cccc2c1OCCO2)C(=O)NC(C)(C)C` has an INHIBITION of 51.1%.
`N#CCCCn1cnc2c(F)cc(Br)cc2c1=O` gave an INHIBITION of 46.4%.
`CCOc1ccc(C#N)cc1NCc1cc(C)on1` gave an INHIBITION of 51.7%.
Compound `CNc1cc(N2CCCC2CNCc2cscn2)ncn1` (centres undefined) has an INHIBITION of -2.35%.
`CCn1nc(C)c(S(=O)(=O)N(C)c2ccc(Cl)cn2)c1C` was tested, and the INHIBITION was 0.643%.
In the case of `OCCCN1CCOC(c2ccc(F)cc2)C1` (centres undefined), the INHIBITION is reported as 30.2%.
Compound `Cc1ncc(CNC(C)(C)CO)c2cc(C(=O)c3ccc(Br)cc3)oc12` has an INHIBITION of 65.3%.
`COC1[C@@H]2CC[C@H]1CN(c1nc(C)nc3sccc13)C2` (some centres undefined) gave an INHIBITION of 72.6%.
`O=C([C@@H]1COC[C@H]2CN(CC3CCCC3)C[C@H]21)N1CCOCC1` was tested, and the INHIBITION was 65.9%.
`CC(C)n1nc(Cn2cccn2)c2c1CN(C1CCOC1)C2` (centres undefined) showed an INHIBITION of -12.1%.
Compound `Nc1cc(-c2cccc3c2CCNC3)ncn1` has an INHIBITION of 28.7%.
With `Cc1nnsc1CN1C[C@@H]2CC[C@H]1CN(Cc1ccc(F)cc1)C2` the INHIBITION was 29.1%.
For `CCCc1nc(CNc2nc(C)nc3oc(C)nc23)cs1`, the INHIBITION was 50.8%.
`COC(=O)CNC(=O)c1nc(-c2ccccc2OC)c2cnccn12` showed an INHIBITION of 54.9%.
For `Cc1cc(NC(=O)Cn2ncc(SCC(N)=O)c(Cl)c2=O)ccc1Br`, the INHIBITION was 49.7%.
Work on `CC(NC(=O)NCc1ccccn1)c1ccc2c(c1)CCC(=O)N2` (centres undefined) yielded an INHIBITION of -75.2%.
Work on `NC(=O)C1CCN(Cc2csc(-c3ncccn3)n2)CC1` yielded an INHIBITION of 55.05%.
`COCc1nc(C(=O)N2CCCC2c2ccc(OC)cc2)cs1` (centres undefined) showed an INHIBITION of 46.2%.
With `CN(Cc1cccc2ncccc12)C(=O)CCC(F)(F)F` the INHIBITION was 19.7%.
For `Cc1cc(N(C)C)cc(C2CCN(S(=O)(=O)c3cccs3)C2)n1` (centres undefined), the INHIBITION was 46.55%.
`CC(C)CC(=O)NCC(O)c1c(F)cccc1F` (centres undefined) gave an INHIBITION of 21.8%.
`COc1cc(Oc2ncccc2C(F)(F)F)ccc1CN1CCCC1` showed an INHIBITION of 88.4%.
In the case of `COCCN1CCO[C@H]2CCN(C(=O)c3cccs3)CC[C@@H]21`, the INHIBITION is reported as -18.3%.
For `C=C(C)CN1CCN(Cc2cnc(-c3ccc(OC)cc3)nc2)CC1`, the INHIBITION was 44.8%.
Work on `CN(Cc1cn2c(n1)CN(CC1CC1)CC2)Cc1ccco1` yielded an INHIBITION of 8.53%.
`CCCN1CCC2(C1)c1ccccc1S(=O)(=O)N2C` (centres undefined) gave an INHIBITION of 13.7%.
Work on `O=C1NCCCc2c1oc1ccc(O)c(CN3CCOCC3)c21` yielded an INHIBITION of 58.1%.
For `Cn1ccnc1CN1CCCCC1c1nc(-c2ccccc2)no1` (centres undefined), the INHIBITION was 30.4%.
`CNC(=O)C1CN(C)CCN(CCCOc2ccccc2F)C1` (centres undefined) showed an INHIBITION of 8.72%.
In the case of `CCN1CCN(C2CCN(Cc3nc(C4CC4)no3)CC2)C1=O`, the INHIBITION is reported as 33.8%.
With `CN(C)c1nc2cn(C3CCSCC3)c(=O)c-2c[nH]1` the INHIBITION was 18.65%.
Compound `Cc1cccc(N2CC3(CCN(S(=O)(=O)C4CC4)C3)C2)n1` has an INHIBITION of 34.6%.
Work on `CCN(C)S(=O)(=O)N1CCCC(c2cccc(C(=O)O)c2)C1` (centres undefined) yielded an INHIBITION of -5.38%.
`Cc1nc(C)n(CC2CCCN2c2ncnc3sc(C)c(C)c23)n1` (centres undefined) gave an INHIBITION of -11.6%.
`CN(C)c1nc2c(c(N3CCC4(CC3)CNC(=O)C4)n1)CCCC2` was tested, and the INHIBITION was 84.5%.
`CCN1CCOC(CNCc2ccccc2OCc2cccnc2)C1` (centres undefined) showed an INHIBITION of -46.55%.
Work on `Cc1nc(C)c(S(=O)(=O)NC(=O)c2sccc2C)s1` yielded an INHIBITION of 51.5%.

Reference: ChEMBL document CHEMBL4513216, “Probing the Open Global Health Chemical Diversity Library for Multistage-Active Starting Points for Next-Generation Antimalarials” (ACS Infect Dis, 2020)
